# Source: PubChem (several laboratories)
# PTEN del growth: growth suppressors of cells with PTEN tumor suppressor deletion; HCT116 PTEN-null viability, CellTiter-Glo, 60 h; active compounds read low; viability, % at 10 µM; hit rate 1.2% among 140,000;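 active means viability at or below a set limit, 4 SD under the median of all tested compounds, cut at about 3.7% in these data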;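 further: PTEN knockout HCT116 line with beta catenin targeted HCT116 as companion control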
# Autophagy HCS: modulators of autophagy. MEF GFP-LC3 puncta imaging; test concentration mostly 10 µM. hit rate 0.98% among 190,000. calls only at 10 µM (by protocol);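 active means percentage of spot-positive cells more than 3 SD above its plate mean, without a fluorescence outlier flag or 80% toxicity; inconclusive means no clear call, values can overlap the other calls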;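 further: spot-positive cell cutoff set from DMSO-treated cells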
# Lmaj promast: inhibitors of Leishmania major promastigote growth. hit rate 9% among 200,000. inhibition, % at 10 µM. AID 1063. Leishmania major promastigotes, resazurin fluorescence viability; in the data active means inhibition above about 50%;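 further: promastigotes grown with compound for 44 hours at 28 °C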
# INS promoter inh: TRM-6 insulin promoter activity inhibition. TRM-6 cells (human fetal islet line), insulin promoter-eGFP reporter, imaging; reporter expression induced with tamoxifen. inhibition, % at 2 µM. hit rate 0.9% among 130,000. AID 1273;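 active means inhibition above the mean plus 3 SD, with well images judged a real hit on visual review, cut at about 60% in these data, passing the limit was not always enough; inconclusive means inhibition over the cutoff but images rejected on review; inactive means inhibition not above the cutoff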
# bCat KO growth: beta-catenin-lacking colon tumor cell growth suppression; HCT116 beta-catenin knockout viability, CellTiter-Glo, 60 h; active compounds read low; viability, % at 10 µM; hit rate 1.5% among 140,000; AID 818;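 active means viability at or under a set limit, the compound median less 4 SD, cut at about 6% in these data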;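 further: 0% = Hyamine 1622 control at 20 µM and 100% = untreated cell control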
# Ins promoter up: MIN6 insulin promoter up-regulation | MIN6 insulin promoter-GFP reporter, high-content imaging; active compounds read high | z-score at 5 µM | hit rate 0.3% among 190,000 | AID 1625;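 active means z-score above 3 at 5 µM with at least 500 cells counted in the well; inconclusive means wells under 500 cells, flagged as cytotoxic or low count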
# An asterisk follows results filed as active; i = inactive; ? = inconclusive; nt = not tested or not shown; + = active, no number. This is a sample that favours compounds with a hit; in the whole collection about 9.6% have one here.
SMILES,PTEN del growth,Autophagy HCS,Lmaj promast,INS promoter inh,bCat KO growth,Ins promoter up
Cc1onc(-c2ccccc2Cl)c1C(=O)Nc1ccc(CN2CCCC2)cc1,91,i,99*,14,98,-0.49
Cc1cc(C)n(-c2nc3c(c(=O)[nH]c(=O)n3C)n2CC(O)c2ccccc2)n1 (centres undefined),109,i,2,-21,99,0
Cn1cnnc1Sc1ccc(/C=C/C(=O)c2ccc(O)cc2)cc1[N+](=O)[O-],nt,i,100*,50,nt,nt
COc1ccc(-n2nnc3c(SCC(=O)NCC4CCCO4)ncnc32)cc1 (centres undefined),13,i,75*,-43,8,0.01
O=C(/C=C/c1ccco1)NC(=S)Nc1cc(-c2nc3ccccc3s2)ccc1Cl,1.6*,i,-4,nt,2.6*,0.96
CSc1nnc(-c2cnccn2)n1C,107,i,-7,14,95,0.65
N/C(=N\OC(=O)CCCc1ccccc1)c1ccc([N+](=O)[O-])cc1,90,i,-13,-33,82,0.07
Cc1c(NC(=O)C2(c3ccc(Cl)cc3)CCCC2)c(=O)n(-c2ccccc2)n1C,94,i,0,-21,89,-0.01
Cc1c([N+](=O)[O-])cc(C(=O)Nc2ccc(Cc3ccncc3)cc2)cc1[N+](=O)[O-],89,i,99*,35,99,0
COCCNC(=S)NC(=O)CC12CC3CC(CC(C3)C1)C2,86,i,88*,-89,85,nt
Cc1ccc(N=c2c([N+](=O)[O-])nn(-c3ccccc3)n2O)c(C)c1,23,i,56*,14,11,-0.32
CC(Oc1ccc(Cl)cc1Cl)C(=O)NCCCN1CCOCC1 (centres undefined),95,i,90*,nt,94,0.22
Cc1cccc(C)c1NC1=C(Cl)C(=O)OC1OC(C)C (centres undefined),95,i,50*,6,95,0.42
COC(=O)c1cccc(Nc2ncnc3ccc(C)cc23)c1,77,i,51*,29,98,0.07
Cc1occc1C(=O)NCc1cccs1,97,i,-4,-8,95,1.4
O=C(c1cc(S(=O)(=O)N2CCCCC2)ccc1F)N1CCCCC1,102,i,-1,nt,115,-0.06
CN1/C(=C\C=Nc2ccc3ccccc3c2)C(C)(C)c2ccccc21,50,+,88*,-6,47,0.58
COc1ccc(N2CCN(C(CNC(=O)C(=O)NCCC3=CCCCC3)c3ccco3)CC2)cc1 (centres undefined),67,i,86*,-7,73,0
Cc1ccc(Cn2ccc(NC(=O)c3cc(C)on3)n2)cc1,99,i,-8,nt,97,-0.09
Cn1c(N2CCN(S(=O)(=O)c3ccc(Cl)cc3)CC2)nc2ccccc21,nt,i,9,nt,nt,nt
CCOC(=O)c1c(NC(=O)CN(C)C2CCN(C)CC2)sc(C(=O)Nc2ccccc2)c1C,nt,i,101*,-45,nt,-0.09
CCOC(=O)c1ccccc1NC(=O)CSc1nc2ccccc2n1CC(=O)N1CCCC1,99,i,14,nt,90,0.09
Cc1cccc(OCC(O)Cn2c(=N)n(Cc3ccccc3)c3ccccc32)c1 (centres undefined),nt,nt,nt,nt,nt,-0.51
COC(=O)N/N=C(\C)c1ccccc1OC(F)F,101,i,-6,21,93,0.36
O=C1CC(c2ccccc2Cl)Cc2c1cnn2-c1nc2ccccc2s1 (centres undefined),56,i,21,-3,66,1.3
SMILES,PTEN del growth,Autophagy HCS,Lmaj promast,INS promoter inh,bCat KO growth,Ins promoter up
O=C(Nc1nc(-c2nc3ccccc3s2)cs1)c1ccco1,79,i,-8,?,83,0
CCO[C@@H]1OC(C(=O)N2CCN(C)CC2)=C[C@H](C2CCCCC2)[C@H]1CCCO,nt,i,-4,nt,nt,0.52
COc1ccc(NC(=O)COC(=O)Cn2cnc3ccccc3c2=O)cc1OC,nt,nt,nt,nt,nt,0.07
N#CCSc1nnc(CNc2ccc(F)cc2)o1,90,i,2,57,94,nt
O=C(Nc1cccc(F)c1)N(Cc1ccc(Cl)cc1)CC(O)C(F)(F)F (centres undefined),22,i,101*,-23,27,-0.14
CC(=O)Nc1ccc(NC(=O)CSc2nnc(-c3ccco3)o2)cc1,nt,+,1,-111,nt,0.34
COc1ccc(CC(NC(C)=O)C(=O)NC2CCN(c3nc(C)cc(C)c3C#N)CC2)cc1OC (centres undefined),nt,i,-2,nt,nt,-0.03
O=C(COc1cccc(Cl)c1)Nc1ccc(N2CCOCC2)cc1,107,i,-2,0,99,-0.23
COc1ccc(C2CC(=O)c3c(ccc4ccccc34)N2)cc1OC (centres undefined),51,i,100*,nt,58,0.32
Fc1cccc(NC(=S)N2CCCC2)c1,103,i,63*,25,96,nt
CC(=O)Nc1nonc1NC(C)=O,103,i,-1,-93,100,0.23
COc1ccc(CC(=O)OCC(=O)Nc2ncc(Cl)cc2Cl)cc1OC,93,i,-8,-31,83,nt
CCOCCCN(Cc1cc2cc(C)cc(C)c2[nH]c1=O)C(=O)N(CC)CC,81,i,58*,-11,81,-0.9
COc1ccc(S(=O)(=O)NCC2CCCN(Cc3ccc(C)o3)C2)cc1 (centres undefined),nt,i,21,nt,nt,-0.07
Cc1cc(C)c2[nH]c(=O)c(CN(CC3CCCO3)C(=O)c3cnccn3)cc2c1 (centres undefined),108,i,4,nt,104,2.2
COc1ccc(/C=C/C(=O)OCC(=O)NCC2CCCO2)cc1 (centres undefined),104,i,-5,-126,89,0.1
CCCCOC(=O)Nc1ccc(S(=O)(=O)Nc2ccc([N+](=O)[O-])cc2)cc1,93,i,78*,-41,93,0
C/C(=N\NC(=O)c1cc2c(s1)CCC(C)C2)c1ccncc1 (centres undefined),90,i,97*,27,84,-0.29
Cc1cc(N2CCN(C)CC2)nc2ccc(NC(=O)c3ccc(Br)o3)cc12,11,i,92*,nt,14,-0.16
Clc1ccc2c(N/N=C/c3cccc(Br)c3)ccnc2c1,1.7*,i,100*,73*,2.2*,-1.4
Cc1ccc(Nc2nnc(SCC(=O)Nc3ccc(S(=O)(=O)N4CCOCC4)cc3)s2)cc1,85,i,40,21,84,0.2
Clc1ccccc1Cc1noc(CN2CCN3CCCC3C2)n1 (centres undefined),nt,i,75*,nt,nt,-0.36
O=C(Cc1cccs1)Nc1nnc(-c2ccc(F)cc2)s1,nt,i,-7,-5,nt,0.12
c1ccc(SCCN2CCc3ccccc3C2)cc1,93,i,0,43,86,-0.19
O=C(O)CCC(=O)c1ccc2c(c1)OCCO2,82,i,-3,nt,97,-0.81
COc1ccccc1Nc1nc(-c2sc(NC(=O)c3cccc(Cl)c3)nc2C)cs1,90,i,10,0,104,nt
Cc1ccc(NC(CNS(=O)(=O)c2ccc(Cl)cc2)c2ccccc2)cc1 (centres undefined),37,i,53*,-3,24,-0.63
CCOc1cc(N2CCOCC2)c(OCC)cc1NC(=O)C(NC(=O)c1ccco1)C(C)C (centres undefined),98,i,28,-23,104,0.22
